Measurements as given in the supplement of paper PMC4466140.

Key:
Assay in all cases: SPOT peptide array binding signal intensity (averaged, normalized) (arbitrary units (background-subtracted, floor 0; scale differs between SH3 domains)); higher = stronger binding of the SH3 domain to the peptide
CaNbp2 = target: CaNbp2
Summary of the method: (§1)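 Peptides were synthetic 15-mers on cellulose membranes, with every cysteine replaced by serine. They were incubated overnight at 4°C with GST-SH3 domains from four yeast species at 10 μg/ml in TBS-based blocking buffer. Binding signal, the replicate-averaged normalized and background-subtracted spot intensity, is in arbitrary units that differ between domains.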

CaRvs167 = target: CaRvs167
Summary of the method: as §1

CaRvs167-3 = target: CaRvs167-3
Summary of the method: as §1

CaSho1 = target: CaSho1
Summary of the method: as §1

CaSla1-D1-D2 = target: CaSla1-D1-D2
Summary of the method: as §1

CaSla1-D3 = target: CaSla1-D3
Summary of the method: as §1

ScAbp1 = target: ScAbp1
Summary of the method: as §1

ScBbc1 = target: ScBbc1
Summary of the method: as §1

ScBem1-D1 = target: ScBem1-D1
Summary of the method: as §1

ScBzz1-D1 = target: ScBzz1-D1
Summary of the method: as §1

ScBzz1-D2 = target: ScBzz1-D2
Summary of the method: as §1

ScCyk3 = target: ScCyk3
Summary of the method: as §1

ScFus1 = target: ScFus1
Summary of the method: as §1

ScHof1 = target: ScHof1
Summary of the method: as §1

ScHse1 = target: ScHse1
Summary of the method: as §1

ScLsb1 = target: ScLsb1
Summary of the method: as §1

ScLsb2 = target: ScLsb2
Summary of the method: as §1

ScLsb3 = target: ScLsb3
Summary of the method: as §1

ScLsb4 = target: ScLsb4
Summary of the method: as §1

ScMyo3 = target: ScMyo3
Summary of the method: as §1

ScMyo5 = target: ScMyo5
Summary of the method: as §1

ScNbp2 = target: ScNbp2
Summary of the method: as §1

ScPex13 = target: ScPex13
Summary of the method: as §1

ScRvs167 = target: ScRvs167
Summary of the method: as §1

ScSho1 = target: ScSho1
Summary of the method: as §1

ScSla1-D1-D2 = target: ScSla1-D1-D2
Summary of the method: as §1

ScSla1-D3 = target: ScSla1-D3
Summary of the method: as §1

SpAbp1-D1 = target: SpAbp1-D1
Summary of the method: as §1

SpBbc1 = target: SpBbc1
Summary of the method: as §1

SpBzz1-D1 = target: SpBzz1-D1
Summary of the method: as §1

SpBzz1-D2 = target: SpBzz1-D2
Summary of the method: as §1

SpCyk3 = target: SpCyk3
Summary of the method: as §1

SpHof1 = target: SpHof1
Summary of the method: as §1

SpHof1-2 = target: SpHof1-2
Summary of the method: as §1

SpHof1-3 = target: SpHof1-3
Summary of the method: as §1

SpHse1 = target: SpHse1
Summary of the method: as §1

SpLsb1 = target: SpLsb1
Summary of the method: as §1

SpLsb4 = target: SpLsb4
Summary of the method: as §1

SpMyo1 = target: SpMyo1
Summary of the method: as §1

SpNbp2 = target: SpNbp2
Summary of the method: as §1

SpPex13 = target: SpPex13
Summary of the method: as §1

SpRvs167 = target: SpRvs167
Summary of the method: as §1

SpSla1-D1-D2 = target: SpSla1-D1-D2
Summary of the method: as §1

SpSla1-D3 = target: SpSla1-D3
Summary of the method: as §1

AgAbp1 = target: AgAbp1
Summary of the method: as §1

AgBbc1 = target: AgBbc1
Summary of the method: as §1

AgBem1-D1 = target: AgBem1-D1
Summary of the method: as §1

AgBzz1-D1 = target: AgBzz1-D1
Summary of the method: as §1

AgBzz1-D2 = target: AgBzz1-D2
Summary of the method: as §1

AgCyk3 = target: AgCyk3
Summary of the method: as §1

AgFus1 = target: AgFus1
Summary of the method: as §1

AgHof1 = target: AgHof1
Summary of the method: as §1

AgHse1 = target: AgHse1
Summary of the method: as §1

AgLsb1 = target: AgLsb1
Summary of the method: as §1

AgLsb4 = target: AgLsb4
Summary of the method: as §1

AgMyo5 = target: AgMyo5
Summary of the method: as §1

AgNbp2 = target: AgNbp2
Summary of the method: as §1

AgRvs167 = target: AgRvs167
Summary of the method: as §1

AgSho1 = target: AgSho1
Summary of the method: as §1

AgSla1-D1-D2 = target: AgSla1-D1-D2
Summary of the method: as §1

AgSla1-D3 = target: AgSla1-D3
Summary of the method: as §1

CaAbp1-D1 = target: CaAbp1-D1
Summary of the method: as §1

CaAbp1-D2 = target: CaAbp1-D2
Summary of the method: as §1

CaBbc1 = target: CaBbc1
Summary of the method: as §1

CaBem1-D1 = target: CaBem1-D1
Summary of the method: as §1

CaBzz1-D1 = target: CaBzz1-D1
Summary of the method: as §1

CaBzz1-D2 = target: CaBzz1-D2
Summary of the method: as §1

CaCyk3 = target: CaCyk3
Summary of the method: as §1

CaFus1 = target: CaFus1
Summary of the method: as §1

CaHof1 = target: CaHof1
Summary of the method: as §1

CaHse1 = target: CaHse1
Summary of the method: as §1

CaLsb1 = target: CaLsb1
Summary of the method: as §1

CaLsb4 = target: CaLsb4
Summary of the method: as §1

CaMyo5 = target: CaMyo5
Summary of the method: as §1

B1: unnamed (peptide)
chain: NFLRLLIGLPSQNEL
CaNbp2
  SPOT peptide array binding signal intensity: 259
CaRvs167
  SPOT peptide array binding signal intensity: 72
CaRvs167-3
  SPOT peptide array binding signal intensity: 143
CaSho1
  SPOT peptide array binding signal intensity: 731
CaSla1-D1-D2
  SPOT peptide array binding signal intensity: ≤ 0
CaSla1-D3
  SPOT peptide array binding signal intensity: 41.2
ScAbp1
  SPOT peptide array binding signal intensity: ≤ 0
ScBbc1
  SPOT peptide array binding signal intensity: 0.5
ScBem1-D1
  SPOT peptide array binding signal intensity: 18
ScBzz1-D1
  SPOT peptide array binding signal intensity: 19
ScBzz1-D2
  SPOT peptide array binding signal intensity: 21
ScCyk3
  SPOT peptide array binding signal intensity: 101
ScFus1
  SPOT peptide array binding signal intensity: 1020
ScHof1
  SPOT peptide array binding signal intensity: 1.5
ScHse1
  SPOT peptide array binding signal intensity: 2880
ScLsb1
  SPOT peptide array binding signal intensity: 0.75
ScLsb2
  SPOT peptide array binding signal intensity: ≤ 0
ScLsb3
  SPOT peptide array binding signal intensity: 276
ScLsb4
  SPOT peptide array binding signal intensity: ≤ 0
ScMyo3
  SPOT peptide array binding signal intensity: 4
ScMyo5
  SPOT peptide array binding signal intensity: ≤ 0
ScNbp2
  SPOT peptide array binding signal intensity: 53
ScPex13
  SPOT peptide array binding signal intensity: ≤ 0
ScRvs167
  SPOT peptide array binding signal intensity: 11.7
ScSho1
  SPOT peptide array binding signal intensity: 1160
ScSla1-D1-D2
  SPOT peptide array binding signal intensity: ≤ 0
ScSla1-D3
  SPOT peptide array binding signal intensity: 8.5
SpAbp1-D1
  SPOT peptide array binding signal intensity: 1
SpBbc1
  SPOT peptide array binding signal intensity: 3.75
SpBzz1-D1
  SPOT peptide array binding signal intensity: 22
SpBzz1-D2
  SPOT peptide array binding signal intensity: ≤ 0
SpCyk3
  SPOT peptide array binding signal intensity: 7
SpHof1
  SPOT peptide array binding signal intensity: 121
SpHof1-2
  SPOT peptide array binding signal intensity: 31.5
SpHof1-3
  SPOT peptide array binding signal intensity: 443
SpHse1
  SPOT peptide array binding signal intensity: 3340
SpLsb1
  SPOT peptide array binding signal intensity: ≤ 0
SpLsb4
  SPOT peptide array binding signal intensity: ≤ 0
SpMyo1
  SPOT peptide array binding signal intensity: 0.5
SpNbp2
  SPOT peptide array binding signal intensity: 52.5
SpPex13
  SPOT peptide array binding signal intensity: 52
SpRvs167
  SPOT peptide array binding signal intensity: 9.83
SpSla1-D1-D2
  SPOT peptide array binding signal intensity: 4
SpSla1-D3
  SPOT peptide array binding signal intensity: 8

B2: unnamed (peptide)
chain: QFDLKMPSKPIHNLK
AgAbp1
  SPOT peptide array binding signal intensity: ≤ 0
AgBbc1
  SPOT peptide array binding signal intensity: 0.5
AgBem1-D1
  SPOT peptide array binding signal intensity: 103
AgBzz1-D1
  SPOT peptide array binding signal intensity: 3.5
AgBzz1-D2
  SPOT peptide array binding signal intensity: ≤ 0
AgCyk3
  SPOT peptide array binding signal intensity: ≤ 0
AgFus1
  SPOT peptide array binding signal intensity: 48.5
AgHof1
  SPOT peptide array binding signal intensity: ≤ 0
AgHse1
  SPOT peptide array binding signal intensity: 85.5
AgLsb1
  SPOT peptide array binding signal intensity: ≤ 0
AgLsb4
  SPOT peptide array binding signal intensity: 3.5
AgMyo5
  SPOT peptide array binding signal intensity: ≤ 0
AgNbp2
  SPOT peptide array binding signal intensity: 63.5
AgRvs167
  SPOT peptide array binding signal intensity: 0.333
AgSho1
  SPOT peptide array binding signal intensity: 57
AgSla1-D1-D2
  SPOT peptide array binding signal intensity: ≤ 0
AgSla1-D3
  SPOT peptide array binding signal intensity: ≤ 0
CaAbp1-D1
  SPOT peptide array binding signal intensity: ≤ 0
CaAbp1-D2
  SPOT peptide array binding signal intensity: ≤ 0
CaBbc1
  SPOT peptide array binding signal intensity: 9.5
CaBem1-D1
  SPOT peptide array binding signal intensity: 25
CaBzz1-D1
  SPOT peptide array binding signal intensity: ≤ 0
CaBzz1-D2
  SPOT peptide array binding signal intensity: 8
CaCyk3
  SPOT peptide array binding signal intensity: 1.5
CaFus1
  SPOT peptide array binding signal intensity: 446
CaHof1
  SPOT peptide array binding signal intensity: ≤ 0
CaHse1
  SPOT peptide array binding signal intensity: 49.8
CaLsb1
  SPOT peptide array binding signal intensity: ≤ 0
CaLsb4
  SPOT peptide array binding signal intensity: 142
CaMyo5
  SPOT peptide array binding signal intensity: 8
CaNbp2
  SPOT peptide array binding signal intensity: 202
CaRvs167
  SPOT peptide array binding signal intensity: 1.67
CaRvs167-3
  SPOT peptide array binding signal intensity: ≤ 0
CaSho1
  SPOT peptide array binding signal intensity: 376
CaSla1-D1-D2
  SPOT peptide array binding signal intensity: 68
CaSla1-D3
  SPOT peptide array binding signal intensity: 77
ScAbp1
  SPOT peptide array binding signal intensity: ≤ 0
ScBbc1
  SPOT peptide array binding signal intensity: 0.25
ScBem1-D1
  SPOT peptide array binding signal intensity: ≤ 0
ScBzz1-D1
  SPOT peptide array binding signal intensity: ≤ 0
ScBzz1-D2
  SPOT peptide array binding signal intensity: 3.5
ScCyk3
  SPOT peptide array binding signal intensity: ≤ 0
ScFus1
  SPOT peptide array binding signal intensity: 70
ScHof1
  SPOT peptide array binding signal intensity: 0.5
ScHse1
  SPOT peptide array binding signal intensity: 57
ScLsb1
  SPOT peptide array binding signal intensity: 9
ScLsb2
  SPOT peptide array binding signal intensity: 1
ScLsb3
  SPOT peptide array binding signal intensity: 74
ScLsb4
  SPOT peptide array binding signal intensity: 21
ScMyo3
  SPOT peptide array binding signal intensity: ≤ 0
ScMyo5
  SPOT peptide array binding signal intensity: ≤ 0
ScNbp2
  SPOT peptide array binding signal intensity: 79.5
ScPex13
  SPOT peptide array binding signal intensity: 23.8
ScRvs167
  SPOT peptide array binding signal intensity: 2.83
ScSho1
  SPOT peptide array binding signal intensity: 198
ScSla1-D1-D2
  SPOT peptide array binding signal intensity: 59
ScSla1-D3
  SPOT peptide array binding signal intensity: 150
SpAbp1-D1
  SPOT peptide array binding signal intensity: 0.5
SpBbc1
  SPOT peptide array binding signal intensity: 1.5
SpBzz1-D1
  SPOT peptide array binding signal intensity: 104
